Compounds without any hit were thinned out: in the full panel of roughly 83,000, 20% have a hit.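 Assay: single dose, 48 h. Readout: percent growth (0 = no net growth; negative = cell death). Active: <10.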 Unmarked numbers belong to inactive results. Active and inactive are the calls of the source.
tested on: LOX IMVI melanoma; assay: NCI-60 one-dose screen, 48 h (100 = growth as untreated, 0 = no growth, -100 = all killed); conditions: 10 µM unless noted

SMILES | growth
CSc1nnc(-c2cc3c([nH]c4ccccc43)c(-c3cccc(O)c3)n2)n1-c1ccccc1 | 33.1%
Nc1cc(C(=O)NC[C@H]2CN(c3ccc(N4CCC(C(=O)O)CC4)cc3)C(=O)O2)ccc1Cl | 97%
CC(C)(Sc1cc(C(C)(C)C)c(OC(=O)CCCC(=O)O)c(C(C)(C)C)c1)Sc1cc(C(C)(C)C)c(OC(=O)CCCC(=O)O)c(C(C)(C)C)c1 | 27.1%
C=CCn1c(SCC(=O)Nc2ccc(C(=O)/C=C/c3ccc(Cl)cc3)cc2)nnc1-c1ccc(Br)cc1 | 77.7%
CCOC(=O)c1nn(-c2ccc(S(N)(=O)=O)cc2)c2nc(C)cc(=O)n12 | 96.2%
CN(C)CCNC(=O)c1cc2c3cc(Cl)ccc3[nH]c2c2ncccc12 | -77.5% (active)
COc1ccccc1NC(=O)N=Nc1c(O)[nH]c2ccccc12 | 98.2%
CC(=O)N1N=C(c2ccc(C(F)(F)F)c(F)c2)CC1c1[nH]c(C)c(C(=O)NCC(F)(F)F)c1C (stereo not given) | 71.5%
O=C(/C=C(/C=C/c1ccc2[nH]ccc2c1)OB(F)F)/C=C/c1ccc2[nH]ccc2c1 | -64.3% (active)
CCOC(=O)c1cc2c(n1Cc1cc(OC)c(OC)c(OC)c1)-c1nc(N)sc1CCC2 | 48.5%
N#Cc1ccc(O)c(C2=NCC(c3ccccc3)O2)c1 (stereo not given) | 25.9%
CC(=O)c1c(C)nc(SCC(=O)Nc2cccc(O)c2)n1-c1ccc(Cl)cc1 | 104%
O=C(Nc1cccc2ccccc12)NC1CC1 | 101%
CCOC(=O)c1c2c(n3cccc(F)c13)C(=O)c1ncccc1C2=O | -20.9% (active)
O=c1c2ccccc2n2cnc3ccc(Cl)c1c32 | 62.8%
CC(C)c1ccc(-n2c(=S)[nH]c3sc4cc(O)ccc4c3c2=O)cc1 | 96.9%
N#Cc1c(-c2ccccc2)cc(-c2ccccc2)n(CCCC(=O)Nc2ccccc2N)c1=O | 48%
COc1cc2c(cc1OCCCN1CCN(CCCOc3cc4c(cc3OC)C(=O)N3CCC[C@H]3C=N4)CC1)C=CC(C)(C)O2 | -98.6% (active)

SMILES | growth
CCC(C(=O)[C@@H](C)[C@@H](O)[C@H](C)[C@@H]1O[C@@H]([C@@H](CC)C(=O)ONC(=O)c2ccccc2)CC[C@@H]1C)[C@H]1O[C@]2(C=CC(=O)[C@]3(CC[C@@](C)([C@H]4CC[C@](O)(CC)[C@H](C)O4)O3)O2)[C@H](C)C[C@@H]1C (stereo not given in full) | 4.55% (active)
CN1C(=O)/C(=C\c2nc([P+](c3ccccc3)(c3ccccc3)c3ccccc3)c(N3CCOCC3)o2)SC1=S | 86.1%
COc1ccc(/C=C/C(=O)c2cccc(OCCCCOc3cccc(C(=O)/C=C/c4ccc(OC)c(OC)c4)c3)c2)cc1OC | 61.7%
O=S(=O)(Nc1cc(Cl)ccc1Cl)c1ccc(-c2cnc(C3CC3)o2)cc1 | 35.8%
C=C1C(=O)O[C@H]2[C@H]1CC/C(COC(=O)c1cc3ccccc3s1)=C\CC[C@@]1(C)O[C@@H]21 | -83.7% (active)
N=C(N)c1ccc(-c2ccc(-c3ccccc3)o2)cc1 | -89.8% (active)
c1cnc2c(-c3nc4ccc5[nH]ncc5c4c4c3CCCC4)c[nH]c2c1 | 19.6%
Cc1nc2sc(C(=O)Nc3cccc(Br)c3)c(N)c2cc1C(O)c1ccccc1 (stereo not given) | 48%
Cn1ccnc1C(=O)/C=C/c1ccc(CC(=O)Nc2cc(C(F)(F)F)cc(C(F)(F)F)c2)cc1 | 56.5%
C=C1C(=O)O[C@H]2[C@H]1CC/C(Cn1cc(-c3ccccc3)nn1)=C\CC[C@@]1(C)O[C@@H]21 | -84.7% (active)
Oc1c(I)cc(I)cc1CNCc1ccccn1 | 30.2%
CCOC(=O)c1cc2c(n1C)-c1nc(NC(C)=O)sc1CCC2 | 79.6%
COc1c(C(=O)Nc2ccc(C)c(Br)c2)ccc2ccccc12 | 95.1%
O=C(Nc1ccc(Oc2cccc(F)c2)c(Cl)c1)c1cccnc1 | 52.8%
COC12C=C/C(=C(/C(=O)OCc3ccncn3)C(=O)CCCCCCCCC3(OC)C=C/C(=C(/C(=O)OCc4ccncn4)C(=O)CCCCCCCC1)O3)O2 | -54.8% (active)
COC1=CC(c2ccc[nH]2)=N/C1=C\c1[nH]c(C)c(C(=O)OC(C)C)c1C | -92.4% (active)
O=C(Nc1cccc(Cl)c1)Nc1cccc(Cn2c(=O)[nH]c3ccc(Oc4ncccn4)cc3c2=O)c1 | 49.7%
